From PubChem
Shown are actives, neighbours in structure and some others; about 13% of the full set was active somewhere.
Pf growth 96h = P. falciparum growth inhibition at 96 hour, primary screen for plastid delayed-death inhibitors | P. falciparum luciferase reporter growth, 96 h | Potency, µM (highest dose often 28.7 µM), most hits filed as inhibitors | actives 6.9% (n = 320,000) | AID 504834
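Infected RBCs, 2% Hct / 0.05% parasitemia final; luciferase-reporter P. falciparum; cpd 96 h, 37 C, 5% CO2; luciferase detection reagent; luminescence.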
HCV inh = HCV inhibition | Huh7.5.1 HCVcc-Cre infection, luciferase reporter, 44 h | Potency, µM (highest dose often 41.8 µM), actives largely listed as inhibitors | actives 3.4% (n = 340,000)
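Infectious HCVcc-Cre (~0.5 moi) was added to cells just after compound, with cells seeded 4 h earlier at 1,000 per well. Luciferase activity after 44 h culture reported infection; substrate was incubated 15 min at room temperature before reading.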
HCMV inh = inhibitors of human cytomegalovirus | activity change, negative = inhibition, % at 57.5 µM | AID 1259415 | HFF cells, HCMV-luciferase reporter, 72 h; active compounds read low | actives 4.5% (n = 410,000); in the data active = activity change below about -60%; inconclusive = no clear call, values can overlap the other calls; inactive = above about -39%
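Inhibition of viral replication was scored as loss of reporter luminescence in HFFs infected with HCMV-luciferase (MOI 1 PFU/cell) for 72 h; compounds tested at 2 doses, normalized to buffer and Salinomycin controls.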
Pf growth 48h = inhibits P. falciparum growth in the first generation, 48 h. P. falciparum luciferase growth in erythrocytes, 48 h. Potency, µM (doses to about 28.7 µM), usual class: inhibitors. actives 5.9% (n = 310,000). AID 504832
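Erythrocytes infected with P. falciparum carrying an integrated firefly luciferase reporter (2% hematocrit, 0.1% parasitemia final) were exposed to compounds in RPMI 1640 with 0.5% Albumax at 37 C, 5% CO2. Growth inhibition was scored as reduced luminescence.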
Of the large screens only hits and unclear results are named; the others gave an inactive call. Unless noted, calls follow the shape of the dose curve; as a rule, active = well fitted inhibition curve with a large enough effect; inconclusive = small, poorly fitted or top-dose-only effect, or another doubt; inactive = no such curve, though single readings can be large or run the other way.

CC(=O)N(C)c1ccc(N=Nc2c(C)[nH]n(C(N)=S)c2=O)cc1	none
O=C(N/C(=C/c1ccc(Cl)cc1)C(=O)N1CCOCC1)c1ccccc1	HCMV inh -78.0
CC(C)(C)c1ccc(C(=O)Nc2ccc([N+](=O)[O-])cn2)cc1	none
CCOC(=O)c1ccc(NC(=S)N(CCCN2CCN(CC)CC2)Cc2cccs2)cc1	HCV inh inconclusive, Pf growth 48h 8.3µM
CC(=O)Oc1ccc(Cl)cc1/C=C/c1ccc2ccccc2n1	Pf growth 96h inconclusive, HCV inh 7.9µM, Pf growth 48h 2.6µM
COc1ccc(C2C(C(=O)Nc3cc(OC)c(OC)c(OC)c3)c3ccccc3C(=O)N2C)cc1OC (stereo unspecified)	HCMV inh inconclusive, Pf growth 48h 12µM
CCc1cccc(NS(=O)(=O)c2ccc3c(c2)N(CC(=O)OC)C(=O)CS3)c1	none (no result: Pf growth 96h, HCV inh, Pf growth 48h)
CC(C)c1ccc(S(=O)(=O)c2cnc(SCC(=O)Nc3ccc4c(c3)OCCO4)[nH]c2=O)cc1	none (no result: Pf growth 96h, HCV inh, Pf growth 48h)
O=[N+]([O-])c1ccc(S(=O)(=O)Nc2nc(-c3ccccc3)cs2)cc1	Pf growth 96h 6.57µM
CCOC(=O)c1ccc(NC(=S)N(CCCN2CCCC2)Cc2ccco2)cc1	Pf growth 96h inconclusive, HCV inh 10µM, Pf growth 48h inconclusive
CN(CCc1ccccn1)C(=O)c1cc(COc2ccc(F)cc2F)on1	Pf growth 96h inconclusive, HCMV inh inconclusive
O=C(CCCl)N(Cc1nc2ccccc2c(=O)[nH]1)Cc1cccs1	none
Cn1c(=O)c(=O)n(C)c2cc(C(=O)NCc3ccccc3Cl)ccc21	none (no result: Pf growth 96h, HCV inh, Pf growth 48h)
COc1ccc(OC)c(NC(=O)C2CCN(c3cc(-c4ccccc4)nc4ncnn34)CC2)c1	HCV inh 14µM, HCMV inh inconclusive (no result: Pf growth 48h)
COc1cccc(C2c3[nH]c4ccccc4c3C[C@H]3C(=O)N(CCCO)CC(=O)N23)c1OC (stereo partly specified)	Pf growth 96h inconclusive, Pf growth 48h inconclusive
CC1CCN(c2ncnc3c2nnn3C)CC1	none (no result: Pf growth 96h, HCV inh, Pf growth 48h)
O=C(CSc1nnc(CNC(=O)c2c(F)cccc2Cl)o1)Nc1ccccc1F	none (no result: Pf growth 96h, HCV inh, Pf growth 48h)
Cc1ccc(S(=O)(=O)NCC2COc3ccccc3O2)cc1 (stereo unspecified)	none
Cc1nc([N+](=O)[O-])cn1CC(O)c1ccccc1 (stereo unspecified)	none
CCCNC(=O)C1(C)CCN(C(=O)COc2ccc(Cl)cc2Cl)C1 (stereo unspecified)	none (no result: Pf growth 96h, HCV inh, Pf growth 48h)
O=C(O)c1cn(-c2ccc(F)cc2)c2cc(Cl)c(F)cc2c1=O	Pf growth 96h inconclusive, HCMV inh -61
CCc1ccc(-c2cc(C)no2)cc1S(=O)(=O)Nc1cccc(CN2CCCC2)c1	Pf growth 48h 9.3µM
S=C(NCc1ccccn1)NN=Cc1ccccn1	HCV inh inconclusive, HCMV inh -99 (no result: Pf growth 96h, Pf growth 48h)
CCN(CC)c1ccc(NC(=O)CN2CCN(CC(=O)Nc3ccc(F)cc3)CC2)cc1	Pf growth 96h 2.62µM, HCV inh inconclusive, Pf growth 48h inconclusive
Cc1ccccc1NC(=O)c1nn(C)c2c1CS(=O)(=O)c1ccccc1-2	Pf growth 96h 13.1µM, HCMV inh inconclusive
CCOC(=O)[C@]12Cc3cc(OC)ccc3[C@H]1N(C1CCCCC1)C(=O)c1cc(OC)ccc12	HCMV inh -98.3 (no result: Pf growth 96h, HCV inh, Pf growth 48h)
CCN(C(=O)Cn1cnc2onc(-c3ccc(F)cc3)c2c1=O)c1cc(C)ccc1C	none (no result: Pf growth 96h, HCV inh, Pf growth 48h)
CCN(C(=O)CCS(=O)(=O)c1cc(Br)cc2c1N(C(=O)C1CC1)CC2)c1cccc(C)c1	none (no result: Pf growth 96h, HCV inh, Pf growth 48h)
OCc1nc2ccccc2n1CC(O)COc1ccccc1 (stereo unspecified)	none
COn1c(C)c(C)c2c3nonc3ccc21	HCV inh inconclusive, HCMV inh -65
CC(C)n1c(C(O)c2ccc3c(c2)OCO3)nc2ccccc21 (stereo unspecified)	Pf growth 48h 9.28µM
COc1ccc(/C=N/NC(=O)c2ccc(OC)c(OC)c2)cc1COc1c(F)c(F)c(F)c(F)c1F	HCV inh 3.55µM
CNC(=O)c1csc(-c2cccs2)n1	none
COc1ccc(/C=N/NC(=O)c2ccccc2O)cc1COc1ccccn1	none
Cc1csc(Sc2nc3c(c(=O)[nH]c(=O)n3C)n2Cc2ccccc2Cl)n1	none
CCc1cccc(NCc2ccccc2-c2nnc(-c3ccccc3Cl)o2)c1	none (no result: Pf growth 96h, HCV inh, Pf growth 48h)
CN(C)S(=O)(=O)c1cccc(COC(=O)c2cc([N+](=O)[O-])ccc2N2CCOCC2)c1	Pf growth 96h 10.4µM, HCV inh 12.6µM, Pf growth 48h 13.1µM
Cc1nn(-c2ccc(Br)cc2)c(=O)c2ccccc12	none
O=C(CC1C[C@H](C(=O)N2CCCCC2)[C@@]2(CCc3ccccc3)c3[nH]c4ccccc4c3CCN2C1=O)NCc1ccco1 (stereo partly specified)	none (no result: Pf growth 96h, Pf growth 48h)
COc1cc(OC)cc(C(=O)NC(C(=O)Nc2ccc(N3CCOCC3)cc2)C(C)C)c1 (stereo unspecified)	HCV inh inconclusive, Pf growth 48h inconclusive
COc1cccc(NC(=O)CNC(=O)Cn2c(C)cc3ccccc3c2=O)c1	none (no result: Pf growth 96h, HCV inh, Pf growth 48h)
CCOC(=O)C1=CNS(=O)(=O)NC1c1ccc2ccccc2c1 (stereo unspecified)	HCV inh 6.3µM (no result: Pf growth 96h, Pf growth 48h)
Fc1ccccc1Nc1nc(N2CCOCC2)nc(N2CCOCC2)n1	HCV inh inconclusive
C(=N\Nc1ncnc2sc3c(c12)CCC3)/c1cccs1	Pf growth 96h inconclusive, HCMV inh -102.5 (no result: HCV inh)
Oc1sc(C=Nc2ccc(F)cc2)c2ccccc12	Pf growth 96h 3.3µM, HCV inh inconclusive, Pf growth 48h 4.7µM
Cc1cccc(Cn2cc(C(=O)c3ccccc3)c(=O)c3cc4c(cc32)OCO4)c1	none (no result: Pf growth 96h, HCV inh, Pf growth 48h)
CCNc1nc(Oc2ccc(=O)n(-c3ccccc3)n2)nc(N(C)C)n1	Pf growth 96h 2.62µM
Cc1cccn2c(=O)c(C(=O)NCCCN3CCCCC3C)c(O)nc12 (stereo unspecified)	Pf growth 96h inconclusive
